# Laboratory results taken from PubChem BioAssay (EPA / NIEHS).
# Calls of active or inactive are those of the source. Rule for the calls: active = hit-call score of the fitted dose curve at least 0.9, where 1 is the maximum; inactive = score below 0.9.
# What was measured:
# [1] = read-out: Macrophage colony-stimulating factor (MCSF), CSF1 (gene 1435); assay: BSK_CASM3C_MCSF: BioMAP Diversity Plus: CASM3C Assay for Macrophage colony-stimulating factor (MCSF) Biomarker Activity (AID 2283044); settings: primary human coronary artery smooth muscle cells; actives raise or lower the signal;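 note: M-CSF protein amount quantified by ELISA after 24 h exposure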
# [2] = read-out: Low-density lipoprotein receptor (LDLR), LDLR (gene 3949); assay: BSK_CASM3C_LDLR: BioMAP Diversity Plus: CASM3C Assay for Low-density lipoprotein receptor (LDLR) Biomarker Activity (AID 2283045); settings: primary human coronary artery smooth muscle cells; actives raise or lower the signal;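 note: LDLR protein level on the cell surface quantified by ELISA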
# [3] = read-out: Monocyte Chemoattractant Protein-1 (MCP1), CCL2 (gene 6347); assay: BSK_CASM3C_MCP1: BioMAP Diversity Plus: CASM3C Assay for Monocyte Chemoattractant Protein-1 (MCP1) Biomarker Activity (AID 2283046); settings: primary human coronary artery smooth muscle cells; actives raise or lower the signal;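 note: MCP-1 level quantified by ELISA 24 h after dosing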
# [4] = BSK_CASM3C_Proliferation: Cell Proliferation Assessment in the BioMAP Diversity Plus: CASM3C Assay (AID 2283047); settings: primary human coronary artery smooth muscle cells;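 note: sulforhodamine B total protein stain as relative cell number at 560 nm; sub-confluent cells exposed 48 h before staining; fitted both ways against DMSO so gain or loss of cell number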
# [5] = read-out: Monokine induced gamma interferon (MIG), CXCL9 (gene 4283); assay: BSK_CASM3C_MIG: BioMAP Diversity Plus: CASM3C Assay for Monokine induced gamma interferon (MIG) Biomarker Activity (AID 2283048); settings: primary human coronary artery smooth muscle cells; actives raise or lower the signal;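 note: MIG protein level measured by ELISA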
# [6] = read-out: serum amyloid A (SAA), SAA1 (gene 6288); assay: BSK_CASM3C_SAA: BioMAP Diversity Plus: CASM3C Assay for serum amyloid A (SAA) Biomarker Activity (AID 2283049); settings: primary human coronary artery smooth muscle cells; actives raise or lower the signal;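 note: SAA protein level quantified by ELISA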
# [7] = BSK_CASM3C_SRB: Viability Assessment in the BioMAP Diversity Plus: CASM3C Assay (AID 2283050); settings: primary human coronary artery smooth muscle cells
# [8] = read-out: Thrombomodulin, THBD (gene 7056); assay: BSK_CASM3C_Thrombomodulin: BioMAP Diversity Plus: CASM3C Assay for Thrombomodulin Biomarker Activity (AID 2283051); settings: primary human coronary artery smooth muscle cells; actives raise or lower the signal;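 note: thrombomodulin protein level measured by ELISA 24 h after dosing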
# [9] = read-out: Tissue Factor, F3 (gene 2152); assay: BSK_CASM3C_TissueFactor: BioMAP Diversity Plus: CASM3C Assay for Tissue Factor Biomarker Activity (AID 2283052); settings: primary human coronary artery smooth muscle cells; actives raise or lower the signal;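 note: cell surface tissue factor protein level read by ELISA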
# [10] = read-out: Interferon-gamma inducible Protein 10 (IP10), CXCL10 (gene 3627); assay: BSK_hDFCGF_IP10: BioMAP Diversity Plus: hDFCGF Assay for Interferon-gamma inducible Protein 10 (IP10) Biomarker Activity (AID 2283053); settings: primary human foreskin fibroblasts; actives raise or lower the signal
# Summary of the method: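 Primary human foreskin fibroblasts exposed to chemicals for 24 h. IP-10 measured by ELISA; changes fitted bidirectionally against DMSO baseline.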
# [11] = read-out: Urokinase-type plasminogen activator receptor (uPAR), PLAUR (gene 5329); assay: BSK_CASM3C_uPAR: BioMAP Diversity Plus: CASM3C Assay for Urokinase-type plasminogen activator receptor (uPAR) Biomarker Activity (AID 2283054); settings: primary human coronary artery smooth muscle cells; actives raise or lower the signal;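 note: cell-surface uPAR protein level quantified by ELISA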
# [12] = read-out: Vascular cell adhesion molecule 1 (VCAM1), VCAM1 (gene 7412); assay: BSK_CASM3C_VCAM1: BioMAP Diversity Plus: CASM3C Assay for Vascular cell adhesion molecule 1 (VCAM1) Biomarker Activity (AID 2283055); settings: primary human coronary artery smooth muscle cells; actives raise or lower the signal;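 note: VCAM-1 protein level quantified by ELISA on the cells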
# [13] = read-out: Collagen III, COL3A1 (gene 1281); assay: BSK_hDFCGF_CollagenIII: BioMAP Diversity Plus: hDFCGF Assay for Collagen III Biomarker Activity (AID 2283056); settings: primary human foreskin fibroblasts; actives raise or lower the signal
# Summary of the method: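 Response relative to DMSO, fitted in both directions, reflects ELISA-measured collagen III in human primary skin fibroblasts 24 h after compound addition.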
# [14] = read-out: Epidermal growth factor receptor (EGFR), EGFR (gene 1956); assay: BSK_hDFCGF_EGFR: BioMAP Diversity Plus: hDFCGF Assay for Epidermal growth factor receptor (EGFR) Biomarker Activity (AID 2283057); settings: primary human foreskin fibroblasts; actives raise or lower the signal
# Summary of the method: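 Primary human foreskin fibroblasts (hDFCGF system), sampled 24 h after dosing; EGFR quantified by ELISA. Bidirectional fit relative to DMSO baseline; SRB total-protein staining in parallel cultures for cytotoxicity.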
# [15] = read-out: Interleukin-8 (IL8), CXCL8 (gene 3576); assay: BSK_hDFCGF_IL8: BioMAP Diversity Plus: hDFCGF Assay for Interleukin-8 (IL8) Biomarker Activity (AID 2283058); settings: primary human foreskin fibroblasts; actives raise or lower the signal
# Summary of the method: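 Fibroblast monolayers (human foreskin, hDFCGF) received test chemical for 24 h before ELISA detection of IL-8; either increases or decreases relative to DMSO count as activity.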
# [16] = BSK_hDFCGF_Proliferation: Cell Proliferation Assessment in the BioMAP Diversity Plus: hDFCGF Assay (AID 2283059); settings: primary human foreskin fibroblasts;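 note: curves fitted for both rise and fall of signal versus DMSO baseline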
# Summary of the method: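 Primary human foreskin fibroblasts, sub-confluent; […]; 10% TCA fix, 0.1% SRB stain, A560 total protein. Gain/loss fitted bidirectionally vs DMSO control.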
# [17] = read-out: Macrophage colony-stimulating factor (MCSF), CSF1 (gene 1435); assay: BSK_hDFCGF_MCSF: BioMAP Diversity Plus: hDFCGF Assay for Macrophage colony-stimulating factor (MCSF) Biomarker Activity (AID 2283060); settings: primary human foreskin fibroblasts; actives raise or lower the signal
# Summary of the method: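 fibroblasts (human foreskin, primary), 24 h post-dose; M-CSF by ELISA; bidirectional fit, DMSO = baseline.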
# [18] = BSK_hDFCGF_SRB: Viability Assessment in the BioMAP Diversity Plus: hDFCGF Assay (AID 2283061); settings: primary human foreskin fibroblasts;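 note: cells exposed to compound for 24 h before the read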
# Summary of the method: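 SRB-based viability read on primary human skin fibroblasts at 24 h: TCA fixation, 0.1% dye, 560 nm. Gain or loss of signal is fitted against the DMSO negative control.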
# [19] = read-out: TIMP metallopeptidase inhibitor 1 (TIMP1), TIMP1 (gene 7076); assay: BSK_hDFCGF_TIMP1: BioMAP Diversity Plus: hDFCGF Assay for TIMP metallopeptidase inhibitor 1 (TIMP1) Biomarker Activity (AID 2283062); settings: primary human foreskin fibroblasts; actives raise or lower the signal
# Summary of the method: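 Bidirectional curve fitting against DMSO baseline yielded this endpoint, based on ELISA detection of TIMP-1 in primary human foreskin fibroblasts exposed to compound for 24 h.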
# [20] = read-out: Monokine induced gamma interferon (MIG), CXCL9 (gene 4283); assay: BSK_hDFCGF_MIG: BioMAP Diversity Plus: hDFCGF Assay for Monokine induced gamma interferon (MIG) Biomarker Activity (AID 2283063); settings: primary human foreskin fibroblasts; actives raise or lower the signal
# Summary of the method: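 Endpoint derived by bidirectional fitting relative to DMSO; MIG quantified via ELISA in primary human foreskin fibroblasts harvested 24 h after dosing.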
smiles,measurement,setting,value
[Cl][Sn]([c]1ccccc1)([c]1ccccc1)[c]1ccccc1,AC50,[1],0.718 µM (active)
same,AC50,[2],0.343 µM (active)
same,AC50,[3],0.599 µM (active)
same,AC50,[4],0.134 µM (active)
same,AC50,[5],0.524 µM (active)
same,AC50,[6],0.522 µM (active)
same,AC50,[7],0.688 µM (active)
same,AC50,[8],1.07 µM (active)
same,AC50,[9],1.37 µM (active)
same,AC50,[10],0.0861 µM (active)
same,AC50,[11],0.351 µM (active)
same,AC50,[12],0.396 µM (active)
same,AC50,[13],0.5 µM (active)
same,outcome,[14],inactive
same,AC50,[15],0.123 µM (active)
same,AC50,[16],0.0542 µM (active)
same,AC50,[17],0.166 µM (active)
same,AC50,[18],0.233 µM (active)
same,AC50,[19],0.158 µM (active)
same,AC50,[20],0.0855 µM (active)
Cc1ccccc1OP(=O)(Oc1ccccc1C)Oc1ccccc1C,AC50,[1],29.4 µM (active)
same,outcome,[2],inactive
same,AC50,[3],24.3 µM (active)
same,AC50,[4],24.3 µM (active)
same,outcome,[5],inactive
same,outcome,[6],inactive
same,AC50,[7],30.1 µM (active)
same,outcome,[8],inactive
same,outcome,[9],inactive
same,AC50,[10],11.2 µM (active)
same,AC50,[11],20 µM (active)
same,AC50,[12],32.4 µM (active)
same,outcome,[13],inactive
same,AC50,[14],11.8 µM (active)
same,outcome,[15],inactive
same,AC50,[16],4.26 µM (active)
same,AC50,[17],7.75 µM (active)
same,AC50,[18],8.28 µM (active)
same,AC50,[19],11.7 µM (active)
same,AC50,[20],12.8 µM (active)
O=S(=O)(C(Cl)(Cl)Cl)C(Cl)(Cl)Cl,AC50,[1],2.2 µM (active)
same,outcome,[2],inactive
same,AC50,[3],2.28 µM (active)
same,AC50,[4],0.528 µM (active)
same,AC50,[5],3.13 µM (active)
same,AC50,[6],0.877 µM (active)
same,AC50,[7],1.54 µM (active)
same,outcome,[8],inactive
same,AC50,[9],1.85 µM (active)
same,AC50,[10],2.92 µM (active)
same,AC50,[11],3.04 µM (active)
same,AC50,[12],1.41 µM (active)
same,AC50,[13],2.27 µM (active)
same,AC50,[14],1.55 µM (active)
same,AC50,[15],3.56 µM (active)
same,AC50,[16],0.0831 µM (active)
same,AC50,[17],2.3 µM (active)
same,AC50,[18],1.52 µM (active)
same,AC50,[19],1.72 µM (active)
same,AC50,[20],2.36 µM (active)
Clc1cccc(Cl)c1Cl,outcome,[1],inactive
same,outcome,[2],inactive
same,outcome,[3],inactive
same,outcome,[4],inactive
same,outcome,[5],inactive
same,outcome,[6],inactive
same,outcome,[7],inactive
same,outcome,[8],inactive
same,outcome,[9],inactive
same,outcome,[10],inactive
same,outcome,[11],inactive
same,outcome,[12],inactive
same,outcome,[13],inactive
same,outcome,[14],inactive
same,outcome,[15],inactive
same,outcome,[16],inactive
same,outcome,[17],inactive
same,outcome,[18],inactive
same,outcome,[19],inactive
same,outcome,[20],inactive
CCCCN(CCCC)C(=S)[S-].CCCCN(CCCC)C(=S)[S-].[Ni+2],outcome,[1],inactive
same,outcome,[2],inactive
same,outcome,[3],inactive
same,outcome,[4],inactive
same,outcome,[5],inactive
same,outcome,[6],inactive
same,outcome,[7],inactive
same,outcome,[8],inactive
same,outcome,[9],inactive
same,outcome,[10],inactive
same,outcome,[11],inactive
same,outcome,[12],inactive
same,outcome,[13],inactive
same,outcome,[14],inactive
same,outcome,[15],inactive
same,outcome,[16],inactive
same,outcome,[17],inactive
same,outcome,[18],inactive
same,outcome,[19],inactive
same,outcome,[20],inactive
CC(C)(C)c1cc([N+](=O)[O-])cc(C(C)(C)C)c1O,outcome,[1],inactive
same,outcome,[2],inactive
same,outcome,[3],inactive
same,outcome,[4],inactive
same,outcome,[5],inactive
same,outcome,[6],inactive
same,outcome,[7],inactive
same,outcome,[8],inactive
same,outcome,[9],inactive
same,outcome,[10],inactive
same,AC50,[11],11.8 µM (active)
same,outcome,[12],inactive
same,outcome,[13],inactive
same,outcome,[14],inactive
same,outcome,[15],inactive
same,outcome,[16],inactive
same,outcome,[17],inactive
same,outcome,[18],inactive
same,outcome,[19],inactive
same,outcome,[20],inactive
CCCCCCCCCCCCN(C)C,outcome,[1],inactive
same,AC50,[2],26.7 µM (active)
same,outcome,[3],inactive
same,outcome,[4],inactive
same,outcome,[5],inactive
same,outcome,[6],inactive
same,outcome,[7],inactive
same,outcome,[8],inactive
same,outcome,[9],inactive
same,outcome,[10],inactive
same,outcome,[11],inactive
same,outcome,[12],inactive
same,outcome,[13],inactive
same,outcome,[14],inactive
same,outcome,[15],inactive
same,outcome,[16],inactive
same,outcome,[17],inactive
same,outcome,[18],inactive
same,outcome,[19],inactive
same,outcome,[20],inactive
c1ccc2sc(SNC3CCCCC3)nc2c1,outcome,[1],inactive
same,outcome,[2],inactive
same,outcome,[3],inactive
same,outcome,[4],inactive
same,outcome,[5],inactive
same,outcome,[6],inactive
same,outcome,[7],inactive
same,outcome,[8],inactive
same,outcome,[9],inactive
same,outcome,[10],inactive
same,outcome,[11],inactive
same,outcome,[12],inactive
same,outcome,[13],inactive
same,outcome,[14],inactive
same,outcome,[15],inactive
same,outcome,[16],inactive
same,outcome,[17],inactive
same,outcome,[18],inactive
same,outcome,[19],inactive
same,outcome,[20],inactive
